The campaign covered roughly 45,000 compounds. About 200 (0.44%) were called active. Inconclusive results (about 7%) are left out. The entries come from a sample that favours actives as a whole. A number with no mark means an inactive call. The call rests on the fitted dose curve; in most records, active means well fitted activation curve with a large enough effect; inconclusive means small, poorly fitted or top-dose-only effect; inactive means no such curve, though single readings can be large or run the other way.
test: qHTS of TDP-43 Inhibitors: NCGC Sytravon Library Screen; details: yeast TDP-43 toxicity rescue, BacTiter-Glo growth, 24 h; series mostly up to 46.1 µM; growth rescue (activation): at the top concentration; further: nearly all actives have a fitted effect of over 55% in size; on growth rescue (activation): 0% is about no effect
Excerpt: The goal of this project is to identify new chemical probes capable of reversing the toxicity associated with TDP-43 which is associated with frontotemporal lobar degeneration and amyotrophic lateral sclerosis. These compounds will provide a complementary approach to deciphering the tangled mechanisms of toxicity and protection that we have uncovered through genome-wide genetic screens and are beginning to uncover in a large-scale proteomics analysis with mass spectroscopy. To this end, a miniaturized assay was developed to be screened against the Molecular Libraries Small Molecule Repository (MLSMR) to discover TDP-43 inhibitors. Please note that in the set-up this yeast-based assay compounds that inhibit as TDP-43, have a read-out as activators. NIH Chemical Genomics Center [NCGC] NIH Molecular Libraries Probe Centers Network [MLPCN] Assay Submitter (PI): Susan Lindquist, Whitehead Institute/MIT MLPCN Grant: R21 NS060957
Dispense 2.5 microL yeast galactose medium per 1536-well plate, pin compound, dispense 2.5 microL TDP-43 expressing yeast in galactose medium at OD600=0.02 (pregrown in raffinose medium to mid-log phase) per well, incubate for 24 hr at 30 deg C, and cell growth will be measured using 5 microL of Bactiter/Glo reagent to entire plate and read using Luminescence Protocol in ViewLux.
Potency means the concentration at half of the fitted maximal effect.

Compound	growth rescue (activation) [%]	Potency
O=C(c1cccc(S(=O)(=O)N2CCCC2)c1)N(Cc1ccco1)C1CCS(=O)(=O)C1 (stereo not given)	2.24	
CC(OC(=O)c1ccc(Cl)cc1O)C(=O)NCCC1=CCCCC1 (stereo not given)	-10.8	
CC(C)=CCN1CCN(Cc2ccc(Oc3ncccn3)cc2)CC1CCO (stereo not given)	2.62	
O=C(COc1ccc(Br)cc1F)NCC1(N2CCCCC2)CCCCC1	-1.19	
CC(=O)Oc1ccc2c(=O)oc(-c3ccc([N+](=O)[O-])cc3)nc2c1	6.06	
O=C1c2ccccc2C(=O)c2c1cccc2N1CCN(C/C=C/c2ccccc2)CC1	24.5	
COC(=O)c1ccc(CN2CCC(CO)(Cc3ccc(OC)cc3)CC2)cc1	-3.6	
CCOc1ccccc1Oc1cn[nH]c1-c1ccc(OC)cc1O		15.8 µM (active)
O=C(O)C(F)(F)C(NCc1ccccc1)c1ccccc1 (stereo not given)	-7.2	
COc1ccc(N2CCN(c3ccc([N+](=O)[O-])cc3Cl)CC2)cc1	3.99	
CCOc1ccc(S(=O)(=O)N2CCC(C(=O)NCc3ccccn3)CC2)cc1Cl	-4.66	
CC(C)CN1CCNC(=O)C1CC(=O)N(C)CC1CCOCC1 (stereo not given)	-15.8	
O=C(O)c1ccc(/C=N/NC(=O)c2ccc(Br)cc2)cc1	8.15	
O=C(NNS(=O)(=O)c1ccc(F)cc1)C1CCCCC1	15.8	
c1cc(-c2ccc3[nH]ccc3c2)n2ccnc2c1	-5.58	
Nn1c(SCC(=O)Nc2ccc3c(c2)CCC3)nnc1C1CC1	12	
Cc1ccc(SCC(=O)NNC(=O)c2ccc(S(C)(=O)=O)cc2)cc1	-21.6	
CCOC(=O)Cc1csc(SCc2cc(=O)oc3cc(O)ccc23)n1	2.23	
CCOc1ccc(C(C)=O)cc1CSc1nnc(-c2ccncc2)n1CCOC	-4.62	
O=C(c1ccc(F)cc1)N1CCC(n2nnc3ccccc32)CC1	1.07	
CC(CC(=O)N1CCN(S(=O)(=O)c2ccccc2)CC1)n1cncn1 (stereo not given)	-14.2	
CC(=O)N1CCN(C(=O)C2(NC(=O)Nc3ccc(C)cc3)CCCCC2)CC1	14.2	
S=C(Nc1ccc(Br)cc1Cl)NC1CCN(Cc2ccccc2)CC1	1.2	
CCOC(=O)C1CCN(C(=O)COc2cccc3ccccc23)CC1	14.4	
O=C(O)c1cccc(S(=O)(=O)Nc2ccc(O)cc2Sc2nc3ccccc3s2)c1	8.39	
CC1(C(=O)NS(=O)(=O)c2ccc(Cl)cc2)CCN1C(=O)CC1CCCC1 (stereo not given)	5.06	
COc1ccc(-c2nc(N)sc2C2(O)C(=O)Nc3c(Br)cc(F)cc32)cc1OC (stereo not given)	19.9	

Compound	growth rescue (activation) [%]	Potency
CCn1cc(C(=O)NCC(=O)NC(C)(C)CO)c(=O)c2cc3c(cc21)OCO3	6.6	
CC1CCN(c2ccc(C(=O)Nc3nnc(C4CC4)s3)cc2[N+](=O)[O-])CC1	1.71	
Cc1ccc(S(=O)(=O)N(Cc2ccc(Cl)cc2)c2ccccc2C(=O)NCc2cccnc2)cc1	18.2	
Cc1nc2c(OCc3cccc(Cl)c3)cccn2c1N(C)CC1CC1	7.14	
O=C(CCc1c[nH]c2ccccc12)NCCOc1ccccc1	-0.599	
COc1ccc(C(C(=O)NC2CCCC2)N(CCCO)C(=O)Cn2nnc(-c3ccc(C)o3)n2)cc1 (stereo not given)	-3.96	
Cc1cccc(C(=O)NCC(=O)OCC(=O)N2CC3(C)CC2CC(C)(C)C3)c1 (stereo not given)	2.65	
COc1ccc(CNc2ncnc3ccccc23)cc1	-6.94	
O=C(NC1CC1)C(Cc1ccccc1)NS(=O)(=O)c1ccccc1F (stereo not given)	5.63	
CN(C)c1ccnc(Nc2ccc(F)cc2)c1C#N	9.98	
CNCC(O)CN1CCN(c2ccccc2OC)CC1 (stereo not given)	-12.4	
Cc1ccc(N2C(=O)CN=C2Nc2nc(C)cc(C)n2)cc1	-13.7	
CC(C)(C)c1nnc2sc(SCC(O)=C(C#N)c3nc4ccccc4[nH]3)nn2c1=O	2.04	
Cc1ccc(C)c(NC(=O)c2ccc3nccnc3c2)c1	-4.87	
O=C1c2ccccc2S(=O)(=O)N1CC(O)Cn1c2ccccc2c2ccccc21 (stereo not given)		12.6 µM (active)
COc1ccc(CN2CCC(C)(Oc3cccc(F)c3)C2)c2ccccc12 (stereo not given)	-7.83	
Cc1ccc(CN(CC(=O)NCC2CCCO2)S(=O)(=O)c2ccc(C)cc2)cc1 (stereo not given)	21	
Cc1ccc([N+](=O)[O-])cc1S(=O)(=O)N1CCCN(C)CC1	10.7	
Nc1nc(SCC(=O)NN(c2ccccc2)c2ccccc2)n[nH]1	-8.42	
Cc1cccc(NC(=S)N2CCC(O)CC2)c1C	11.9	
Cc1ccc(C)c(NC(=O)CN(C)C(=O)COc2ccc3ccccc3c2)c1	-0.898	
OC[C@@H]1CN(Cc2ccc3c(c2)OCO3)C[C@H](n2cnc3c(NCc4ccco4)ncnc32)O1	8.28	
O=C(C(Cl)Cl)N1CCN(c2ccccn2)CC1	7.4	
COc1ccc(-c2ccc(C(=O)NC(C)C)c3occc23)c(C)c1		15.8 µM (active)
O=C(NCCCN1CCOCC1)c1cc(-c2cccc(O)c2)on1	-3.23	
CN(C)C(CNC(=O)c1cccc(C#N)c1)c1ccco1 (stereo not given)	-1.02	
N/C(=N\OC(=O)c1ccc2c(c1)OCO2)c1ccc(Br)cc1		3.55 µM (active)

Compound	growth rescue (activation) [%]	Potency
COc1ccc(CN(C)Cc2nc3cc(OC)c(OC)cc3c(=O)[nH]2)c(OC)c1	5.3	
CC(NC(=O)COC(=O)c1cc(=O)[nH]c2ccccc12)c1ccccc1 (stereo not given)	-3.18	
O=C(Cc1ccccc1)Nc1c(Cl)ccc2nsnc12	-0.414	
Cc1ccc(Cl)cc1NC(=S)N(CCN(C)C)Cc1cccs1	18.7	
COCCNC(=O)CN(Cc1ccco1)C(=O)CCC(=O)Nc1nccs1	2.54	
CC1CN(C(=S)SCC(=O)c2ccccc2)CC(C)O1 (stereo not given)	20.5	
CC(=O)C1=C(C)NC2=C(C(=O)CC(C)(C)C2)C1C (stereo not given)	7.05	
CC(Oc1ccccc1F)C(=O)NN (stereo not given)	7.92	
Cc1cc(=O)[nH]c(SCC(=O)Nc2ccc(Br)cc2)n1	0.754	
Cc1ccc(/C=N/NC(=O)CN2CCN(Cc3ccccc3)CC2)s1	19.6	
Cc1ccc(NC(=O)CN(C)C(=O)c2ccc(Br)o2)cc1	-3.69	
O=C(Nc1ccccc1)/C(=C\c1ccco1)NC(=O)c1ccco1	2	
NS(=O)(=O)c1ccc(CCNc2nc(C(F)(F)F)nc3ccccc23)cc1	10.7	
O=C(NCc1ccc(F)cc1)c1cc(C2CCCCN2C(=O)c2cccs2)on1 (stereo not given)	22.8	
CCOc1ccccc1/C=N/Nc1nc2ccccc2o1	15.2	
COc1ccc(-c2n[nH]c(C)c2-c2ccccc2OC)c(O)c1	-0.59	
O=C(c1cccs1)c1cn(CCOc2ccc(Cl)cc2)c2ccccc12	-4.83	
COc1ccc(CCNC2=CC(=O)CC(C)(C)C2)cc1	-5.94	
N#Cc1nc(Cc2cccc3ccccc23)oc1NCc1ccc2c(c1)OCO2		12.6 µM (active)
COc1ccc(OCC(=O)NNC(=O)c2cccc(C)c2)cc1	5.1	
CCN(CC(=O)NC(C)C)C(=O)c1cc(S(=O)(=O)N2CCCCC2)ccc1N1CCCCC1	5.21	
COCCCNc1ccn2nc(-c3ccc(CC(C)C)cc3)cc2n1	-47.9	
CN(CC(=O)NC(=O)Nc1ccccc1F)Cc1ccccc1	-6.54	
Cc1ccc(NC(=O)c2ccc(Cl)nc2)cc1S(=O)(=O)N1CCOCC1	1.92	
O=C(COC(=O)c1ccncc1)Nc1ccc2c(c1)OCO2	5.9	
CN(c1ccccc1)S(=O)(=O)c1cccc(NC(=O)Cc2c(F)cccc2Cl)c1	9.22	
CCNC(=O)C1(C)CCCN(Cc2noc(-c3ccccc3OC)n2)C1 (stereo not given)	8.22	

Compound	growth rescue (activation) [%]	Potency
O=C(CN1C(=O)NC2(CCCC2)C1=O)NCC1CCCO1 (stereo not given)	-2.83	
Cc1nc(CN2CCN(C(=O)CCc3nnc(Cc4c[nH]c5ccccc45)o3)CC2)cs1	5.06	
O=C(CN1C(=O)NC2(CCCCCC2)C1=O)Nc1ccc([N+](=O)[O-])cc1	26.5	
O=C(Nc1ccc(Cl)cc1)c1csc([C@H]2C[C@H](O)[C@@H](CO)O2)n1	-7.86	
COc1ccc(OCC(=O)Nc2cc(C)c(Cl)cc2OC)c([N+](=O)[O-])c1	12.2	
Cc1nc(C(F)(F)F)ccc1C(=O)N1CCC1(C)C(=O)NS(=O)(=O)c1ccccc1 (stereo not given)	14	
NS(=O)(=O)c1ccc(N2C(=O)C3C4CC(C(Br)C4Br)C3C2=O)cc1 (stereo not given)	5.23	
COc1ccc(-n2cnnc2SCC(=O)Nc2cccc(S(N)(=O)=O)c2)cc1	-0.153	
CCOC(=O)Cc1csc(NC(=O)CSc2ccc(Br)cc2)n1		12.6 µM (active)
O=c1c(-c2ccc(Cl)cc2)[n+]([O-])c2ccccc2n1OCc1nc2ccccc2[nH]1	-4.37	
COc1cccc(CC2(CO)CCN(Cc3cnc(-c4cccc(C)c4)nc3)CC2)c1	8.67	
CCOC(=O)/C(=N\Nc1ccccc1Cl)N(C)C1CCS(=O)(=O)C1 (stereo not given)	17.3	
COc1ccc(NC(=O)NC(C)c2c(-n3cccc3)sc(C)c2C)cc1OC (stereo not given)	1.24	
Cc1ccc(OCc2n[nH]c(=S)n2-c2ccc(C)cc2)cc1	12.9	
O=C(NCc1cccnc1)c1cc(C2CCCN(C(=O)CCCc3ccccc3)C2)on1 (stereo not given)	2.36	
CN(C)S(=O)(=O)Oc1ccccc1C(=O)Nc1ccccc1Cl	5.76	
CCN(CC(=O)NCc1ccco1)S(=O)(=O)c1ccc(F)cc1	-6	
COc1cccc(CNc2nc(C(F)(F)F)nc3ccccc23)c1		15.8 µM (active)
Cc1cccc(NC(=O)c2ccc([N+](=O)[O-])o2)c1	-89	
CC(=O)NC(Cc1ccc(F)c(F)c1)C(=O)NC1CCN(c2nnnn2-c2ccccc2)CC1 (stereo not given)	-0.882	
CCCSc1ncc(Cl)c(C(=O)Nc2c(C(=O)Nc3ccccc3)oc3ccccc23)n1	5.87	
COc1ccc(C(=O)Nc2ccc(N3CCC(C)CC3)cc2)cc1Br	5.41	
COc1cccc(CC(=O)Nc2nc(-c3ccc(OC)c(OC)c3)cs2)c1	14.4	
Cn1cc(CN2CCCCC2c2ccccn2)c(-c2ccc3c(c2)OCCO3)n1 (stereo not given)	-18.4	
